The AC50 is the concentration at which the activity in the assay is half-maximal.

Conditions in all cases: mRNA level, 48 h; actives raise or lower the signal
Read-out in test [1]: Glutathione S-Transferase (GSTA2), GSTA2 (gene 2939)
The test is described as follows: LTEA_HepaRG_GSTA2: Life Technologies and Expression Analysis (LTEA) Assay for Glutathione S-Transferase (GSTA2) using HepaRG (AID 2283497). The method in brief: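 Differentiated human HepaRG cells were exposed in duplicate for 48 h in serum-free induction medium, 8 points from 100 uM top in half-log steps, 0.5% DMSO. GSTA2 mRNA was measured by TaqMan qRT-PCR, normalized to ACTB, GAPDH and POLR2A; bidirectional fit versus DMSO.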

Read-out in test [2]: Glutamate-cysteine ligase catalytic (GCLC), GCLC (gene 2729)
The test is described as follows: LTEA_HepaRG_GCLC: Life Technologies and Expression Analysis (LTEA) Assay for Glutamate-cysteine ligase catalytic (GCLC) using HepaRG (AID 2283498). In short, it runs like this:
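Differentiated HepaRG cells exposed 48 h in serum-free induction medium, eight-point half-log series topping at 100 uM in 0.5% DMSO, duplicates. GCLC mRNA by qRT-PCR normalized to ACTB, GAPDH and POLR2A, fitted bidirectionally versus DMSO.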

Read-out in test [3]: Glutamate-cysteine ligase regulatory (GCLM), GCLM (gene 2730)
The test is described as follows: LTEA_HepaRG_GCLM: Life Technologies and Expression Analysis (LTEA) Assay for Glutamate-cysteine ligase regulatory (GCLM) using HepaRG (AID 2283500). In short, it runs like this:
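Human liver HepaRG cultures receive test chemicals for 48 hours at up to 100 uM in 0.5% DMSO. GCLM expression is measured by qRT-PCR and analysed for increases or decreases against vehicle.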

Read-out in test [4]: Glutathione S-transferase M3 (GSTM3), GSTM3 (gene 2947)
The test is described as follows: LTEA_HepaRG_GSTM3: Life Technologies and Expression Analysis (LTEA) Assay for Glutathione S-transferase M3 (GSTM3) using HepaRG (AID 2283501). The method in brief:
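Changes in GSTM3 expression, an oxidative-stress marker, were scored by bidirectional curve fitting against 0.5% DMSO vehicle. Human HepaRG cultures received chemicals for 48 h in duplicate, highest concentration 100 uM with half-log dilutions.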

Read-out in test [5]: Heat shock 70 kDa protein 1 (HSPA1A), gene 3303
The test is described as follows: LTEA_HepaRG_HSPA1A: Life Technologies and Expression Analysis (LTEA) Assay for Heat shock 70 kDa protein 1 (HSPA1A) using HepaRG (AID 2283502). The method in brief: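 HSPA1A induction in human HepaRG liver cells is measured after 48 h of chemical treatment (100 uM maximum, 0.5% DMSO vehicle). Expression comes from qRT-PCR normalized to endogenous controls.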

Read-out in test [6]: Hypoxia-inducible factor 1-alpha (Homo sapiens) (UniProt Q16665)
The test is described as follows: LTEA_HepaRG_HIF1A: Life Technologies and Expression Analysis (LTEA) Assay for Hypoxia-inducible factor 1 (HIF1A) Trancription factor using HepaRG (AID 2283503).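 Further: HIF1A transcript by TaqMan qRT-PCR normalized to ACTB GAPDH and POLR2A.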 The method in brief: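 HepaRG, 48 h exposure, 8-pt half-log series from 100 uM, 0.5% DMSO vehicle, duplicates. Readout: HIF1A transcript by qRT-PCR (Fluidigm array), housekeeping-normalised. Bidirectional curve fit vs DMSO baseline.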

Read-out in test [7]: 3-Hydroxy-3-Methylglutaryl-CoA Synthase 2 (HMGCS2), HMGCS2 (gene 3158)
The test is described as follows: LTEA_HepaRG_HMGCS2: Life Technologies and Expression Analysis (LTEA) Assay for 3-Hydroxy-3-Methylglutaryl-CoA Synthase 2 (HMGCS2) using HepaRG (AID 2283504). In short, it runs like this: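 Expression of HMGCS2 in human HepaRG liver cells is measured by qRT-PCR 48 h after dosing (highest 100 uM, half-log series, 0.5% DMSO). Values come from bidirectional concentration-response fitting with DMSO as baseline.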

Read-out in another test: HGF (gene 3082)
The test is described as follows: LTEA_HepaRG_HGF: Life Technologies and Expression Analysis (LTEA) Assay for Hepatocyte Growth Facto (HGF) using HepaRG (AID 2283505). The method in brief:
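Gain or loss of HGF mRNA in human HepaRG liver cells after 48 h chemical exposure; eight concentrations up to 100 uM with 0.5% DMSO vehicle, quantified by TaqMan qRT-PCR.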

Read-out in test [8]: Insulin Like Growth Factor 1 (IGF1), IGF1 (gene 3479)
The test is described as follows: LTEA_HepaRG_IGF1: Life Technologies and Expression Analysis (LTEA) Assay for Insulin Like Growth Factor 1 (IGF1) using HepaRG (AID 2283506). In short, it runs like this:
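Using human HepaRG liver cells, IGF1 transcript induction or suppression is measured 48 h after dosing across eight concentrations capped at 100 uM. Values derive from bidirectional concentration-response fitting with DMSO as baseline.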

Read-out in test [9]: Insulin-like growth factor-binding protein 1 (IGFBP1), IGFBP1 (gene 3484)
The test is described as follows: LTEA_HepaRG_IGFBP1: Life Technologies and Expression Analysis (LTEA) Assay for Insulin-like growth factor-binding protein 1 (IGFBP1) using HepaRG (AID 2283508). In short, it runs like this: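 mRNA induction or loss was quantified by qRT-PCR after 48 h chemical exposure of human HepaRG cells, with 0.5% DMSO as vehicle and baseline. Concentration-response over eight points up to 100 uM.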

Read-out in test [10]: Interleukin 6 (IL6), IL6 (gene 3569)
The test is described as follows: LTEA_HepaRG_IL6: Life Technologies and Expression Analysis (LTEA) Assay for Interleukin 6 (IL6) using HepaRG (AID 2283509). In short, it runs like this:
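HepaRG cells exposed in duplicate for 48 h to eight half-log concentrations, top 100 uM, in 0.5% DMSO serum-free induction medium. mRNA measured by qRT-PCR, normalized to ACTB, GAPDH and POLR2A. Bidirectional fit versus DMSO.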

Read-out in test [11]: Interleukin 6 Receptor (IL6R), IL6R (gene 3570)
The test is described as follows: LTEA_HepaRG_IL6R: Life Technologies and Expression Analysis (LTEA) Assay for Interleukin 6 Receptor (IL6R) using HepaRG (AID 2283510).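 On AC50: TaqMan qRT-PCR signal normalized to ACTB GAPDH and POLR2A housekeeping genes.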 In short, it runs like this: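 Concentration-response in human liver HepaRG cells: eight concentrations from 100 uM downward by half-logs, 48 h exposure, 0.5% DMSO vehicle. IL6R mRNA change measured by qRT-PCR and fitted in both directions relative to vehicle.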

Read-out in test [12]: Potassium channel subfamily K member 1 (KCNK1), KCNK1 (gene 3775)
The test is described as follows: LTEA_HepaRG_KCNK1: Life Technologies and Expression Analysis (LTEA) Assay for Potassium channel subfamily K member 1 (KCNK1) using HepaRG (AID 2283511). In short, it runs like this: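 Differentiated HepaRG cells, 48 h exposure in serum-free induction medium with 0.5% DMSO; 8 concentrations, half-log from 100 uM, duplicate. KCNK1 mRNA by qRT-PCR, normalized to ACTB, GAPDH, POLR2A; bidirectional fit vs DMSO.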

Read-out in test [13]: Keratin 19 (KRT19), KRT19 (gene 3880)
The test is described as follows: LTEA_HepaRG_KRT19: Life Technologies and Expression Analysis (LTEA) Assay for Keratin 19 (KRT19) using HepaRG (AID 2283512). In short, it runs like this:
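Gene-expression endpoint in the human liver line HepaRG after 48 h exposure to up to 100 uM test chemical with 0.5% DMSO vehicle; KRT19 mRNA by qRT-PCR, analyzed bidirectionally versus DMSO.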

Read-out in test [14]: JUN Transcription Factor, JUN (gene 3725)
The test is described as follows: LTEA_HepaRG_JUN: Life Technologies and Expression Analysis (LTEA) Assay for JUN Transcription Factor using HepaRG (AID 2283513). In short, it runs like this:
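Human HepaRG liver cells receive test chemicals in 0.5% DMSO for 48 h across an eight-point range topping at 100 uM. Expression changes in JUN are scored in both directions against the DMSO vehicle.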

Read-out in test [15]: Lipase C (LIPC), LIPC (gene 3990)
The test is described as follows: LTEA_HepaRG_LIPC: Life Technologies and Expression Analysis (LTEA) Assay for Lipase C (LIPC) using HepaRG (AID 2283514). The method in brief:
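HepaRG cells, 48 h after plating, treated in duplicate for 48 h in serum-free induction medium over 8 half-log concentrations from 100 uM, 0.5% DMSO. LIPC mRNA by TaqMan qRT-PCR normalized to ACTB/GAPDH/POLR2A; bidirectional fit versus DMSO.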

Read-out in test [16]: Lipoprotein lipase (LPL), LPL (gene 4023)
The test is described as follows: LTEA_HepaRG_LPL: Life Technologies and Expression Analysis (LTEA) Assay for Lipoprotein lipase (LPL) using HepaRG (AID 2283515). The method in brief: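 Differentiated HepaRG cells, plated 48 h, then exposed 48 h in serum-free induction medium to 8 concentrations (top 100 uM, half-log steps) in 0.5% DMSO, duplicate. LPL mRNA measured by qRT-PCR, normalized to ACTB, GAPDH and POLR2A.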

Read-out in test [17]: MicroRNA 122 (MIR122), gene 406906
The test is described as follows: LTEA_HepaRG_MIR122: Life Technologies and Expression Analysis (LTEA) Assay for MicroRNA 122 (MIR122) using HepaRG (AID 2283516). Further: the transcript read is the microRNA miR-122. The method in brief: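 HepaRG, 48 h exposure, 8-pt half-log from 100 uM, 0.5% DMSO; TaqMan qRT-PCR; bidirectional fit vs DMSO.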

Read-out in test [18]: Intercellular Adhesion Molecule 1 (ICAM1), ICAM1 (gene 3383)
The test is described as follows: LTEA_HepaRG_ICAM1: Life Technologies and Expression Analysis (LTEA) Assay for Intercellular Adhesion Molecule 1 (ICAM1) using HepaRG (AID 2283507). In short, it runs like this:
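Gain or loss of transcript in HepaRG hepatic cells is quantified by qRT-PCR after 48 h chemical exposure (up to 100 uM, half-log steps), with DMSO as baseline.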

Structures are written as SMILES. Activity calls are given as the source filed them. How the source made its calls: active means hit-call score of the fitted dose curve at least 0.9, where 1 is the maximum; inactive means score below 0.9.

Hypoxia-inducible factor 1-alpha (Homo sapiens), sequence (Q16665 whole entry, looked up): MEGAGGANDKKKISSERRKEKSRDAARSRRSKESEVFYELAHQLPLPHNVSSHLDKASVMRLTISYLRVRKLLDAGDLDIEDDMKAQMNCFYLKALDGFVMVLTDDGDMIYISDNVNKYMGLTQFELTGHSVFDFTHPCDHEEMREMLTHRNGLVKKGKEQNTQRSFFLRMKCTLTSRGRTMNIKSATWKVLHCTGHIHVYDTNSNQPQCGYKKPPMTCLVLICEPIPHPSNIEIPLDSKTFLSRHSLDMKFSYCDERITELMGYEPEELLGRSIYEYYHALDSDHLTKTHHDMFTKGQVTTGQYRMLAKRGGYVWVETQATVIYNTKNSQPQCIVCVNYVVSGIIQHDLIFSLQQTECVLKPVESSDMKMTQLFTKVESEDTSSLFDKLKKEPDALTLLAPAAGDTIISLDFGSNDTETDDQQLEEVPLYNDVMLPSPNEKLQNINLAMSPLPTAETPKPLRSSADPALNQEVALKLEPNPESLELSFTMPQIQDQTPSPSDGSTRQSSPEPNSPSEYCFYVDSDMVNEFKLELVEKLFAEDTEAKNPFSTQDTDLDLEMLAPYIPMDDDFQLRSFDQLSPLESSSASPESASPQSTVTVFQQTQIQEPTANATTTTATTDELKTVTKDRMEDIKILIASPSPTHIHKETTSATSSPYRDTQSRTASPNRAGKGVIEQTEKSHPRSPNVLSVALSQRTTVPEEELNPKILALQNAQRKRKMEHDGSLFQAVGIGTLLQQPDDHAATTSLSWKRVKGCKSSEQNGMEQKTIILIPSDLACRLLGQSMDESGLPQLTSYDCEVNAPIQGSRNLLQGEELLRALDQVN

Turning to `CCCCc1ccc2c(n1)[C@@H](c1ccc(OC)cc1C[C@H](C)C(=O)O)[C@H](C(=O)O)[C@H]2c1ccc2c(c1)OCO2`, the outcome in [1], in [2], in test [3], in [4], in [5] and in [6] was inactive. In addition, the outcome (in test [7]; with HGF (gene 3082); in [8]; in [9]; in test [10]; in test [11]) was inactive. For the same compound, the call in test [12], in [13], in test [14], in [15], in [16] and in test [17] was inactive.
Take `CCc1c(C(=O)NN2CCCCC2)nn(-c2ccc(Cl)cc2Cl)c1-c1ccc(Br)cc1`: the AC50 in [1] is 31.7 µM (active); in test [2] it was 50 µM (active); in [3], 50 µM (active); in test [5], 86.3 µM (active); in test [6], 86.6 µM (active); in test [7] it was 23.7 µM (active). In addition, the AC50 with HGF (gene 3082) is 90.4 µM (active); in [8], 50 µM (active); in test [18], 26.6 µM (active); in test [9], 31.6 µM (active); in test [10], 76.5 µM (active); in [11], 89.1 µM (active). Moreover, the AC50 in test [12] is 58.6 µM (active); in [13] it was 50 µM (active); in test [14], 50 µM (active); in test [15], 34.2 µM (active); in [16], 4.13 µM (active); in [17] it was 29.8 µM (active). Further, in test [4], the call was inactive.
On to `CNC(=O)[C@H]1O[C@@H](n2cnc3c(NCc4cc(Cl)ccc4OCc4cc(C)no4)ncnc32)[C@H](O)[C@@H]1N`, for which the result in [1], in [2], in test [3], in test [4], in test [5] and in [6] was inactive. The outcome (in [7]; with HGF (gene 3082); in [8]; in test [9]; in [10]; in [11]) was inactive. For the same compound, the compound was classed as inactive in test [12], in [13], in test [14], in test [15] and in [16].

The record behind these values is PubChem BioAssay (EPA / NIEHS).
